Test systems include NCI-H23 lung; NCI-H226 lung; NCI-H322M lung; HOP-62 NSCLC; HOP-92 NSCLC; NCI-H522 lung; A549/ATCC NSCLC; 786-0 renal; COLO 205 colon; DU-145 prostate; MALME-3M melanoma; MDA-MB-231 breast; RXF 393 renal; SF-268 CNS; SF-295 CNS; SF-539 CNS; UACC-257 melanoma; M14 melanoma; NCI-H460 lung; K-562 leukemia.
Experiment in all cases: NCI-60 one-dose screen, 48 h (100 = growth as untreated, 0 = no growth, -100 = all killed)
What all share (settings): 10 µM unless noted

This passage reports growth results from PubChem BioAssay (NCI).

SMILES strings stand for the structures. This is part of a sample that, as a whole, favours compounds with a hit. Of some 83,000 tested, about 20% had one in any assay.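 The endpoint reported here, percent growth, reads 100 for growth as untreated, 0 for no net growth and -100 for all cells dead.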 A number with no mark means an inactive call. The source made the active and inactive calls. Rule for the calls: active = growth percent below 10; inactive = the rest.

In the case of `COc1ccc(NC(=O)Cn2c(/C=C/c3cccc([N+](=O)[O-])c3)nc3ccccc3c2=O)cc1`, the growth in the assay on NCI-H23 lung is 81.7%; in the assay on NCI-H226 lung it was 12.8%; in the assay on NCI-H322M lung, 90.7%; in the assay with HOP-62 NSCLC, 40.9%; in the assay with HOP-92 NSCLC, -0.339% (active); in the assay on NCI-H522 lung, 94.4%. Moreover, the growth with A549/ATCC NSCLC is 84.7%; in the assay with 786-0 renal, -15.8% (active); in the assay with COLO 205 colon, 98.8%; with DU-145 prostate, 93.9%; in the assay with MALME-3M melanoma, 77%; in the assay on MDA-MB-231 breast, 15.8%. In addition, the growth in the assay with RXF 393 renal is -6.3% (active); with SF-268 CNS, 71.6%; in the assay with SF-295 CNS, 79.2%; in the assay on SF-539 CNS, 7.2% (active); in the assay with UACC-257 melanoma it was 98.8%; in the assay on M14 melanoma, 76.7%.

For `COc1ccc(C2CC(c3ccc(S(=O)(=O)NCCNc4nc(Nc5ccc(F)cc5)nc(N(C)C)n4)cc3)=Nc3c(N)nc(N)nc3N2)cc1` (stereo not drawn), the growth in the assay on NCI-H23 lung is 90.4%; in the assay with NCI-H226 lung, 84.4%; in the assay with NCI-H322M lung, 96.6%; with HOP-62 NSCLC, 90.3%; with NCI-H460 lung, 73.6%; with NCI-H522 lung, 89.4%. Further, the growth is 91.3% in the assay on A549/ATCC NSCLC; 50.2% with 786-0 renal; 82.8% with COLO 205 colon; 102% in the assay with DU-145 prostate; 35.6% with K-562 leukemia; 106% with MALME-3M melanoma. Besides, the growth in the assay with MDA-MB-231 breast was 64.2%; in the assay with RXF 393 renal, 53.3%; in the assay with SF-268 CNS, 73.8%; in the assay on SF-295 CNS, 94.8%; in the assay with SF-539 CNS, 75.4%; with UACC-257 melanoma it was 100%. In addition, the growth in the assay with M14 melanoma was 81.9%.

Consider `COc1cc2c(c(OC)c1OC)C(=O)CC(c1cccc(NC(=O)c3cccc([N+](=O)[O-])c3)c1)O2` (stereo not drawn), for which the growth in the assay on NCI-H23 lung was 38.2%; in the assay with NCI-H226 lung it was 38.4%; with NCI-H322M lung, 63.3%; with HOP-62 NSCLC, 47.9%; in the assay with HOP-92 NSCLC it was 17%; with NCI-H522 lung, -7.5% (active). Further, the growth is 43.8% in the assay with A549/ATCC NSCLC; 59.7% in the assay with 786-0 renal; 51.8% in the assay on COLO 205 colon; 26.9% in the assay on DU-145 prostate; 25.7% with K-562 leukemia; 33.5% in the assay with MALME-3M melanoma. Moreover, the growth in the assay with MDA-MB-231 breast was 24.2%; with RXF 393 renal, 43.6%; in the assay on SF-268 CNS it was 38.4%; with SF-295 CNS, 44.6%; in the assay on SF-539 CNS, 48.7%; in the assay on UACC-257 melanoma, 44.1%. For the same molecule, the growth with M14 melanoma was 37.2%.

As to `CCOC(=O)C1=C(N)N(c2ccccc2)C2=C(C(=O)CC(C)(C)C2)C1c1ccc(Cl)cc1Cl` (stereo not drawn), the growth was 34.5% in the assay with NCI-H23 lung; 24.4% with NCI-H226 lung; 56.8% in the assay with NCI-H322M lung; 50.5% with HOP-62 NSCLC; -0.322% (active) in the assay on HOP-92 NSCLC; 35.3% in the assay on NCI-H522 lung. The growth in the assay on A549/ATCC NSCLC is 26.9%; in the assay with 786-0 renal, 34.3%; in the assay with COLO 205 colon, 9.03% (active); with DU-145 prostate, 46%; in the assay on K-562 leukemia, 13%; in the assay on MALME-3M melanoma it was 27.9%. Also, the growth in the assay with RXF 393 renal is 21.2%; in the assay with SF-268 CNS it was 52.1%; in the assay on SF-295 CNS it was 23.6%; in the assay on SF-539 CNS, 33.3%; in the assay on UACC-257 melanoma, 35%; in the assay with M14 melanoma, 41.3%.

Consider `COc1cc(/C=C/C(=O)c2ccccc2)ccc1Oc1nc(Nc2ccc(F)cc2)nc(N(C)C)n1`, for which the growth in the assay on NCI-H23 lung is 46.6%; in the assay with NCI-H226 lung, 43%; in the assay on NCI-H322M lung it was 61.2%; in the assay on HOP-62 NSCLC, 78.4%; in the assay on HOP-92 NSCLC, 28.7%; in the assay on NCI-H522 lung, 29.6%. Moreover, the growth in the assay with A549/ATCC NSCLC is 52.8%; with 786-0 renal, 39.6%; in the assay with COLO 205 colon, 36.2%; in the assay on DU-145 prostate it was 53.7%; in the assay with K-562 leukemia, 6.43% (active); with MALME-3M melanoma, 41.5%. Also, the growth in the assay with MDA-MB-231 breast was -4.47% (active); with RXF 393 renal it was 39.4%; in the assay on SF-268 CNS, 42.3%; with SF-295 CNS it was 26.5%; with SF-539 CNS it was -8.58% (active); in the assay on UACC-257 melanoma, 21.9%. The growth with M14 melanoma was 38.7%.

Regarding `CN1CCN(c2ccc(C(=O)/C=C/c3ccc(Br)cc3)cc2)CC1`, the growth in the assay with NCI-H23 lung is 52.4%; in the assay with NCI-H226 lung it was 12.6%; in the assay on NCI-H322M lung, 62.8%; with HOP-62 NSCLC, 22.1%; in the assay on HOP-92 NSCLC it was 13.2%; with NCI-H522 lung, 52.8%. Moreover, the growth in the assay with A549/ATCC NSCLC is 7.46% (active); in the assay with 786-0 renal it was 19.5%; in the assay with COLO 205 colon, -14.7% (active); with DU-145 prostate, 32.9%; in the assay with MALME-3M melanoma, 74.4%; in the assay with MDA-MB-231 breast it was 16.7%. Besides, the growth in the assay on RXF 393 renal is 31.5%; with SF-268 CNS, 62.2%; with SF-295 CNS, 35.2%; with SF-539 CNS, -34.9% (active); in the assay on UACC-257 melanoma it was 25.4%; in the assay on M14 melanoma, -36.3% (active).

Turning to `COc1ccc(-c2nnc3ccc(N/N=C/c4ccc(O)cc4)nn23)cc1`, the growth with NCI-H23 lung is 32.5%; in the assay on NCI-H226 lung, 77.5%; with NCI-H322M lung, 61.9%; in the assay with HOP-62 NSCLC it was 88.4%; in the assay on HOP-92 NSCLC, 31.3%; in the assay on NCI-H522 lung, 46.7%. Further, the growth in the assay with A549/ATCC NSCLC is 58.5%; with 786-0 renal, 22.9%; in the assay with COLO 205 colon, 56.5%; with DU-145 prostate, 51.9%; in the assay with MALME-3M melanoma it was 64.2%; in the assay on MDA-MB-231 breast, 60.6%. The growth in the assay on RXF 393 renal is 42.7%; with SF-268 CNS it was 35.8%; in the assay on SF-295 CNS, 43.6%; in the assay on SF-539 CNS, 36.4%; in the assay with UACC-257 melanoma, 82.3%; in the assay on M14 melanoma, 56.4%.

For the molecule `NS(=O)(=O)c1ccc(N=Nc2c(O)n(CC(=O)Nc3ccccc3)c3ccccc23)cc1`, the growth in the assay with NCI-H23 lung is -19.1% (active); in the assay on NCI-H226 lung, 25.3%; with NCI-H322M lung, 52%; with HOP-62 NSCLC, 10.8%; with HOP-92 NSCLC it was 77.3%; in the assay with NCI-H522 lung, 31.6%. The growth in the assay with A549/ATCC NSCLC is 0.913% (active); in the assay on 786-0 renal it was 1.52% (active); in the assay with COLO 205 colon, 27.6%; in the assay with DU-145 prostate, 21.2%; in the assay on K-562 leukemia it was 14.7%; in the assay with MALME-3M melanoma, 20.7%. Also, the growth was -9.74% (active) in the assay with MDA-MB-231 breast; 48.9% in the assay with RXF 393 renal; 75.3% with SF-268 CNS; 13.3% in the assay with SF-295 CNS; -27.2% (active) with SF-539 CNS; 61.5% in the assay on UACC-257 melanoma. For the same molecule, the growth in the assay on M14 melanoma is 11.2%.
